# Cycloheximide cs: counter-screen hit for Shiga toxin inhibitors, cycloheximide; cell reporter, cycloheximide protein synthesis inhibition counterscreen; max response, %; actives 12% (n = 300,000); in the data active = max response mostly above about 13%, no sharp cut-off; inactive = mostly below about 14%; note: read at 38.3 µM for the half of the compounds with a filed dose; 0% is about no effect
# NS1 inh: blocks influenza NS1 protein function; Potency, µM (top dose mostly 46.1 µM), for the others: at the top dose activity, positive = more growth; actives 0.4% (n = 270,000); AID 2326; calls by dose curve; note: potency is the fitted concentration of half-maximal effect; actives are rising curves; nearly all actives have a fitted effect of over 50% in size
#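 OD600 was taken as the measure of yeast growth restored by compound in an NS1-expressing S. cerevisiae strain. Cells had been washed out of glucose medium and diluted 1:100 into galactose -URA medium, pH 6.0.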
# Shiga toxin inh: inhibitors of Shiga toxin in Vero cells; Vero cells, Shiga toxin protein synthesis inhibition reporter; inhibition, % at 38.7 µM; actives 9.2% (n = 290,000); AID 2315; in the data active = inhibition mostly above about 28%, no sharp cut-off; inactive = mostly below about 43%; note: 0% is about no effect
# Pf growth 48h: P. falciparum growth inhibition at 48 hours (one generation); actives 5.9% (n = 310,000); Potency, µM (series often up to 28.7 µM), for the others: at the highest dose activity change, negative = inhibition, usual class: inhibitors; AID 504832; P. falciparum luciferase growth in erythrocytes, 48 h; note: potency is the fitted concentration of half-maximal effect; % is set by controls: 0 for no effect and ±100 for the full control effect
#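 Luminescence readout; reporter = integrated firefly luciferase in P. falciparum. RBC culture at 2% hematocrit, 0.1% parasitemia final, 37 C/5% CO2; decreased signal taken as growth inhibition.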
# Sm TGR inh: inhibitors of Schistosoma mansoni thioredoxin glutathione reductase; Q962Y6; purified TGR, DTNB reduction, TNB absorbance 405 nm; Potency, µM (highest dose often 114 µM), for the others: at the top dose activity change, negative = inhibition, most hits filed as inhibitors; actives 3% (n = 360,000); note: potency is the fitted concentration of half-maximal effect; % is set by controls: 0 for no effect and ±100 for the full control effect; nearly all actives have a fitted effect of over 60% in size
#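 TGR 20 nM + NADPH 100 uM (dispensed conc.), cpd preinc 15 min RT; start with NADPH (500 uM addition) then DTNB (15 mM addition). Kinetic TNB absorbance, 405 nm filter. Four-parameter Hill fit across titration.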
# Pf growth 96h: P. falciparum growth inhibition at 96 hours; actives 6.9% (n = 320,000); P. falciparum luciferase reporter growth, 96 h; Potency, µM (series often up to 28.7 µM), for the others: top-dose activity change, negative = inhibition, usual class: inhibitors; AID 504834; note: potency is the fitted concentration of half-maximal effect; % is set by controls: 0 for no effect and ±100 for the full control effect
#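 Delayed-death screen, second-generation endpoint: infected erythrocytes, 2% hematocrit, 0.05% parasitemia final; 96 hours at 37 C, 5% CO2; luciferase detection reagent; luminescence decrease equals reduced growth.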
# Numbers without * were called inactive; i = inactive; ? = inconclusive; / = no result given; [ ] = dose if it differs, or a comment. An excerpt weighted towards active compounds, which were near 21% of everything screened. Unless noted, calls come from the whole dose curve; as a rule, active = well fitted curve in the direction sought with a large enough effect; inconclusive = small, poorly fitted or top-dose-only effect, or another doubt; inactive = no such curve, though single readings can be large; an effect the other way counts as inactive or inconclusive.
SMILES,Cycloheximide cs,NS1 inh,Shiga toxin inh,Pf growth 48h,Sm TGR inh,Pf growth 96h
Cn1cc(-c2nnc(-c3ccccc3)o2)c2ccccc21,59*,-3%,146*,182%,1%,-11%
COc1ccc(C2c3cc(OC)c(OC)cc3CC(=O)N2c2cccc(C#N)c2)cc1 (centres undefined),/,/,/,/,4%,/
COCCn1nnnc1C(c1ccc2ncccc2c1)N1CCN(c2ccccc2F)CC1 (centres undefined),-3,-17%,-2,-11%,1%,?
Cn1c(N)c(C(=O)COC(=O)c2cc(-c3ccccc3)nc3ccccc23)c(=O)n(Cc2ccccc2)c1=O,-4,?,-20,-4%,-7%,-24%
CC1CCc2c(nc3ncnn3c2NCCN(C)C)C1 (centres undefined),-3,/,33,28%,-2%,?
Cn1c(=O)c2c(-c3ccc(Cl)cc3)n(Cc3ccc(Cl)cc3)cc2n(C)c1=O,/,/,/,/,-2%,/
COc1ccccc1N(CC(=O)N(c1ccccc1)C(C)C)S(=O)(=O)c1cccs1,0,/,5,-11%,11%,9.3µM*
CCc1ccc(NC(=O)c2ccc(-n3cncn3)c([N+](=O)[O-])c2)cc1,/,/,/,12µM*,2%,?
S=C1NCN(Cc2ccco2)CN1CCc1ccccc1,-2,-1%,1,?,-1%,8.3µM*
CCCN(CCC)C(=O)Cn1c(=O)n(-c2ccc(C)cc2)c(=O)c2ccc(C(=O)NCc3ccccc3Cl)cc21,/,/,/,/,-4%,/
CCC(C)(C)c1nnc(NC(=O)c2cccc([N+](=O)[O-])c2)s1,14*,-2%,76*,87%,0%,38%
COc1ccc(CCNc2oc(-c3ccccc3OC)nc2C#N)cc1,9,-87%,1,-27%,14µM*,-28%
Nc1c(-c2cccs2)cnc2c(-c3ccc(F)cc3)cnn12,43*,1%,118*,162%,-19%,437%
CCCN(CC(=O)Nc1ccccc1C)C(=O)C1CC(=O)N(c2ccc(CC)cc2)C1 (centres undefined),/,/,/,-12%,-22%,?
CNC(=O)COC(=O)c1ccccc1C(=O)c1ccc(Cl)c([N+](=O)[O-])c1,33*,/,41,?,35µM*,-4%
Cc1cc(N2CCC(C)CC2)nc(-n2nc(C)cc2C)n1,-1,-3%,-9,0.74µM*,-14%,/
N#CC1=C(N)Oc2cc(O)c(Cl)cc2C1c1cccnc1 (centres undefined),-1,28%,-2,?,32µM*,-23%
Cn1c2c(c(=O)n(C)c1=O)C(c1ccccc1[N+](=O)[O-])CC(=O)N2 (centres undefined),/,/,/,/,-3%,/
COc1ccc(CCNC(=O)C(C)n2nc(C)c3sc4ccccc4c3c2=O)cc1OC (centres undefined),/,/,/,/,-1%,/
O=C(Cc1ccc(Cl)cc1)Nc1ccccc1C(=O)Nc1ccc(C(=O)O)cc1,0,/,-6,12%,-9%,25%
N#Cc1ccc(NC(=O)c2cccs2)nc1,24*,-4%,74*,93%,-2%,94%
NC(=O)c1ccccc1NC(=O)CCn1c(=S)oc2ccccc21,-6,-1%,-6,29%,-10%,?
O=C(Nc1c(-c2ccccc2)nc2ccc(Cl)cn12)c1cccs1,10,10%,-4,0%,-9%,5.2µM*
COc1ccc(Cl)cc1NC(=O)CNc1ccccc1CN(C)C1CCCCC1,3,/,13,?,1%,?
CCOc1cccc(/C=N/Nc2ccc(S(=O)(=O)N(CC)CC)cn2)c1O,-2,15%,15,2.9µM*,-1%,2.6µM*
SMILES,Cycloheximide cs,NS1 inh,Shiga toxin inh,Pf growth 48h,Sm TGR inh,Pf growth 96h
N#CCn1cnc2c(oc3ccccc32)c1=O,13*,9%,10,19%,1%,24%
Cn1nc(OC(=O)Nc2ccccc2)cc1C(F)(F)F,28*,-9%,37*,63%,9%,87%
CCC(C)Nc1nc(OCC(F)(F)F)nc(OCC(F)(F)F)n1 (centres undefined),-2,-4%,-11,34%,3%,/
Cc1ccccc1-c1nnc(-c2ccc(Cl)cc2)o1,58*,-14%,104*,/,5%,112%
CS(=O)(=O)c1ccccc1-c1nnc(NC(=O)c2ccco2)o1,/,/,/,-2%,0%,?
COCCOC(=O)C1=C(C)NC(=O)NC1c1ccc(-c2cc(Cl)ccc2Cl)o1 (centres undefined),-2,3%,-11,-13%,18µM*,42%
O=C(NCC(c1cccs1)N1CCOCC1)c1cn(-c2ccccc2)nc1-c1ccccc1 (centres undefined),/,/,/,?,4%,13µM*
Cc1ccc(CNc2ccc(Cl)cc2[N+](=O)[O-])cc1,48*,-3%,72*,30%,13%,-17%
O=C(/C=C/c1ccc(-c2ccccc2[N+](=O)[O-])o1)c1ccco1,37*,/,113*,-2%,35µM*,9%
Cc1ccc(C)c(N2CCN(C(=O)c3cc4c(=O)n(Cc5cccs5)ccc4nc3C)CC2)c1,/,/,/,/,2%,/
COc1ccc2c(c1)[C@H]1[C@H](CO2)[C@H](c2ccccc2)[C@]2(C)C(=O)N[C@@H](C)C(=O)N12,/,/,/,-5%,-20%,?
COC(=O)CCNC(=O)N1CCN(c2nnc(C)c3c(C)n(-c4ccccc4)nc23)CC1,/,/,/,/,-4%,/
CC(=O)Nc1c2c(nn1-c1cccc(Cl)c1)CS(=O)(=O)C2,-2,-1%,-10,14%,-35%,34%
Cc1cc(C)n(-c2nc(-c3cccc(Cl)c3)cs2)n1,23*,-7%,35,/,1%[11.4 µM],-23%
COc1ccc(NC(=O)CN(C)C(=O)COc2ccccc2Cc2ccccc2)cc1,/,/,/,9.3µM*,1%,?
CN(Cc1ccccc1)c1nc(-c2ccc([N+](=O)[O-])cc2)nc2ccccc12,-6,0%,-1,10%,1%,?
O=c1c2ccccc2nc2sc3ccccc3n12,20*,-13%,97*,102%,-7%,31%
O=[N+]([O-])c1ccc(O)c(/C=N/n2cnc3ccccc32)c1,3,-4%,-2,-19%,-13%,?
CCCn1c2ccccc2c2cnn(CC(=O)NCCc3ccc(OCC)cc3)c(=O)c21,/,/,/,/,8%,/
COc1ccc(NC(=O)C(C)N2Cc3ccccc3C2=O)cc1OC (centres undefined),/,/,/,/,5%,/

# Bioassay records from PubChem BioAssay.
